HT1080 IDH1KD tx: toxicity to HT-1080 IDH1 knockdown cells (counter line) | HT-1080 IDH1 knockdown viability, ATP luminescence, 48 h | Potency, µM (doses to about 46.1 µM), for inactives: at the highest dose activity, negative = toxicity, most hits filed as cytotoxic | 2% of 360,000 active;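 note: potency is the fitted concentration of half-maximal effect; 0% = DMSO wells and -100% = cell-free medium wells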
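HT-1080-IDH1KD cells (IDH1 knocked down), 750/well in RPMI with 5% FBS, treated with compound 48 h at 37 degrees C. Viability by CellTiter-Glo luminescence, normalised to DMSO and no-cell wells; concentration-response curves classed.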
TDP1 cell CPT: DT40-hTDP1 cell growth loss with CPT; AID 686979; 12% of 420,000 active; Potency, µM (series often up to 46.2 µM), for inactives: top-dose activity change, negative = growth inhibition, most hits filed as inhibitors; chicken DT40 Tdp1-/-;hTDP1 cells + 20 nM CPT, ATP luminescence, 48 h; note: potency is the fitted concentration of half-maximal effect; nearly all actives have a fitted effect of over 55% in size
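Chicken DT40 Tdp1-/- cells complemented with human TDP1, 400 cells/well, exposed to compounds plus 20 nM camptothecin for at least 48 h at 37 C; viability read as ATP content by CellTiter-Glo luminescence.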
TDP1 cell noCPT: qHTS for Inhibitors of human tyrosyl-DNA phosphodiesterase 1 (TDP1): qHTS in cells in absence of CPT | DT40 Tdp1-/- hTDP1 cells, no CPT, ATP luminescence, 48 h | Potency, µM (top dose mostly 46.2 µM), for the others: at the highest dose activity change, negative = growth inhibition, actives largely listed as inhibitors | 15% of 420,000 active | AID 686978, 2013; note: potency is the fitted concentration of half-maximal effect; nearly all actives have a fitted effect of over 55% in size
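No-CPT arm: Tdp1-/-;hTDP1 DT40 cells (400/well) plus compounds, incubated ≥48 hr at 37 °C. Readout CellTiter-Glo luminescence.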
ELG1 repair inh: inhibitors of ELG1-dependent DNA repair in HEK293T cells; HEK293T ELG1-luciferase reporter, luminescence, 16 h; DNA damage induced by 5-fluorouridine; Potency, µM (doses to about 46.1 µM), for the others: at the highest dose activity change, negative = inhibition, most hits filed as inhibitors; 2.3% of 330,000 active; AID 504467; note: potency is the fitted concentration of half-maximal effect; nearly all actives have a fitted effect of over 55% in size
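Luminescence from the luciferase reporter, measured 30 min after ONE-Glo reagent at room temperature, was the read-out. Beforehand, 2,000 cells per well were exposed for 16 hr at 37 °C to 5-fluorouridine together with compound or vehicle.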
IL1B secr inh: inhibitors of inflammasome signaling (IL-1 beta secretion). THP-1 LPS/ATP IL-1B secretion, AlphaLISA, 16 h; hits give low values. activity change, % at 57.5 µM. 4.7% of 360,000 active. AID 743279; in the data active = activity change below about -50%; inconclusive = mostly about -30% to -49%
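Secreted IL-1B measured by AlphaLISA bead assay after 16 h compound exposure of THP-1 cells; compounds (final up to 57.5 uM) added 1 h before LPS (250 ng/mL) and ATP (1.25 mM) stimulation; lower signal means less secretion.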
HT1080NT lethal: kills 2HG-producing HT-1080-NT fibrosarcoma cells. HT-1080-NT fibrosarcoma viability, CellTiter-Glo ATP luminescence, 48 h. Potency, µM (titrated, usually from 46.1 µM), for the others: at the top dose activity, negative = less viability, usual class: cytotoxic. 1.6% of 360,000 active;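 note: NT is the 2HG producing partner of a matched IDH1 knockdown line; potency is the fitted concentration of half-maximal effect; 0% = DMSO-treated cells and -100% = media-only wells without cells; nearly all actives have a fitted effect of over 55% in size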
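Luminescent CellTiter-Glo readout after 48 hours of compound exposure at 37 degrees C defined viability of HT-1080-NT cells. Activity was normalized to DMSO wells and cell-free media wells; concentration-response curves were fitted and assigned curve classes.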
* marks the source's active call; other numbers are inactive results; ! = a repeat was not active; [ ] = remark or other dose. Most compounds without a hit are left out; they make up all but 19% or so of the library. Unless noted, calls come from the whole dose curve; as a rule, active = well fitted curve in the direction sought with a large enough effect; inconclusive = small, poorly fitted or top-dose-only effect, or another doubt; inactive = no such curve, though single readings can be large; an effect the other way counts as inactive or inconclusive. Unless noted, % is set by controls: 0 for no effect and ±100 for the full control effect.

Results for COc1ccc(CN(CC(=O)NC2CCCC2)C(=O)CN2C(=O)COc3ccccc32)cc1 ?
HT1080 IDH1KD tx: -2.4%; TDP1 cell CPT: -6.1%; TDP1 cell noCPT: -16.2%; ELG1 repair inh: inconclusive; IL1B secr inh: -7.8; HT1080NT lethal: 0.4%

What do the screens show for `C=CCn1c(C)cc(C(=O)CSc2nc3ccccc3c(=O)[nH]2)c1C`?
HT1080 IDH1KD tx: inconclusive; TDP1 cell CPT: 16.4µM*; TDP1 cell noCPT: 20.6µM*; ELG1 repair inh: inconclusive; IL1B secr inh: -19.0; HT1080NT lethal: -17.9%

What do the screens show for `COc1cc(C(=O)NCC2CCCO2)cc(Br)c1OCc1ccccc1` (stereo not drawn)?
HT1080 IDH1KD tx: -3.0%; TDP1 cell CPT: inconclusive; TDP1 cell noCPT: inconclusive; ELG1 repair inh: inconclusive; IL1B secr inh: -7.6; HT1080NT lethal: 8.7%[9.24 µM]

What do the screens show for `COc1ccc(NC(=O)c2sc3nc(N4CCOCC4)c4c(c3c2N)CCCC4)cc1`?
HT1080 IDH1KD tx: 15.2%; TDP1 cell CPT: 4.7%; TDP1 cell noCPT: -21.0%; IL1B secr inh: -3.9; HT1080NT lethal: 22.1%

Results for O=C1c2ccccc2NC2CCCCC12 (stereo not drawn) ?
HT1080 IDH1KD tx: 0.0%; TDP1 cell CPT: inconclusive; TDP1 cell noCPT: 23.1µM*; ELG1 repair inh: inconclusive; IL1B secr inh: 15.8; HT1080NT lethal: 0.0%

What do the screens show for `Cc1[nH]n(-c2ccccc2)c(=O)c1/C=N/NC(=O)c1ccccc1F`?
HT1080 IDH1KD tx: inconclusive; TDP1 cell CPT: 6.51µM*; TDP1 cell noCPT: 5.17µM*; ELG1 repair inh: 2.31µM*; IL1B secr inh: 27.3; HT1080NT lethal: inconclusive

How did Cc1cc(=O)[nH]c2nnc(SCC(=O)Nc3ccc(OC(F)(F)F)cc3)n12 do in these assays?
TDP1 cell CPT: 11.6%; TDP1 cell noCPT: -3.8%

Results for CN(CC(=O)Nc1cccc(F)c1)C(=O)c1ccc(N2CCCCC2)c([N+](=O)[O-])c1 ?
HT1080 IDH1KD tx: -3.7%; TDP1 cell CPT: 16.4µM*; TDP1 cell noCPT: 14.6µM*; ELG1 repair inh: 2.2%; IL1B secr inh: -26.7; HT1080NT lethal: inconclusive

How did CN(C)c1ccc(NC(=O)c2sc(SCC(=O)Nc3nccs3)nc2N)cc1 do in these assays?
HT1080 IDH1KD tx: -2.4%; TDP1 cell CPT: inconclusive; TDP1 cell noCPT: 16.4µM*; ELG1 repair inh: inconclusive; IL1B secr inh: -21.9; HT1080NT lethal: -3.0%

Results for CCOc1cc(NS(=O)(=O)CC)c(OCC)cc1NC(=O)c1ccco1 ?
HT1080 IDH1KD tx: -4.8%; TDP1 cell CPT: inconclusive; TDP1 cell noCPT: inconclusive; ELG1 repair inh: 16.4µM*; IL1B secr inh: 11.3; HT1080NT lethal: 0.2%

What do the screens show for `O=C(NCc1nc2ccccc2[nH]1)C1=C[C@@H](c2ccc(Br)cc2)C[C@@H](OCc2ccc(CO)cc2)O1`?
HT1080 IDH1KD tx: inconclusive; TDP1 cell CPT: 9.2µM*; TDP1 cell noCPT: 18.4µM*; ELG1 repair inh: 0.0%; IL1B secr inh: 0.0; HT1080NT lethal: -29.6%

What do the screens show for `Cc1cccc(Cl)c1NC(=O)N1CCN(c2ccnc3cc(Cl)ccc23)CC1`?
HT1080 IDH1KD tx: -18.0%; TDP1 cell CPT: inconclusive; TDP1 cell noCPT: 13µM*; ELG1 repair inh: 18.3µM*; IL1B secr inh: -11.1; HT1080NT lethal: -2.2%

What do the screens show for `CC(=O)Nc1ccc2nc(-c3ccncc3)[nH]c2c1`?
HT1080 IDH1KD tx: 19.9%; TDP1 cell CPT: -1.5%; TDP1 cell noCPT: -2.9%; ELG1 repair inh: inconclusive; IL1B secr inh: -14.8; HT1080NT lethal: 17.6%

How did C=C1CCN([C@@H](CC(C)C)C(=O)NCc2ccc(Cl)cc2)S(=O)(=O)c2ccccc21 do in these assays?
HT1080 IDH1KD tx: -2.8%; TDP1 cell CPT: inconclusive; TDP1 cell noCPT: inconclusive; IL1B secr inh: 31.3; HT1080NT lethal: -0.7%

What do the screens show for `CC(C)CC1C(=O)N(Cc2cn(Cc3ccco3)nn2)CCS(=O)(=O)N1Cc1ccc(-c2cccc(CO)c2)cc1` (stereo not drawn)?
HT1080 IDH1KD tx: -6.8%; TDP1 cell CPT: inconclusive; TDP1 cell noCPT: 16.4µM*; IL1B secr inh: -9.9; HT1080NT lethal: -5.3%

Results for N#Cc1cccc(NC(=O)N2CCCC3(CCN(C(=O)c4cc(C(F)(F)F)cc(C(F)(F)F)c4)CC3)C2)c1 ?
TDP1 cell CPT: -1.0%; TDP1 cell noCPT: inconclusive

Results for CCC1CCCCN1Cc1nc(Cc2ccccc2Cl)no1 (stereo not drawn) ?
HT1080 IDH1KD tx: 0.1%; TDP1 cell CPT: inconclusive; TDP1 cell noCPT: inconclusive; ELG1 repair inh: 13.0%; IL1B secr inh: 16.3; HT1080NT lethal: 0.3%

What do the screens show for `CCOC(=O)c1c(NC(=O)C(C)Sc2cn(CCNC(=O)c3ccc(OC)cc3)c3ccccc23)sc2c1CCC2` (stereo not drawn)?
TDP1 cell CPT: 20.6µM*; TDP1 cell noCPT: inconclusive

What do the screens show for `COc1cc(OC)c(N(C)C(=O)c2sc3nc4n(c(=O)c3c2C)CCCC4)cc1Cl`?
TDP1 cell CPT: inconclusive; TDP1 cell noCPT: 16.4µM*

Results for Clc1cccc[n+]1CCc1ccccc1 ?
TDP1 cell CPT: -28.0%; TDP1 cell noCPT: 7.0%

Results for Nc1ncnc2c1ncn2C1OC(CO)C(O)C1O (stereo not drawn) ?
HT1080 IDH1KD tx: 20.7%; TDP1 cell CPT: 1.3µM*!; TDP1 cell noCPT: 0.92µM*!; ELG1 repair inh: inconclusive; IL1B secr inh: -15.2; HT1080NT lethal: 19.2%

What do the screens show for `CC1CCN(S(=O)(=O)c2ccc3nc(-c4ccccn4)cc(C(=O)NCCN(C)Cc4ccccc4)c3c2)CC1`?
HT1080 IDH1KD tx: 8.3%; TDP1 cell CPT: 7.31µM*; TDP1 cell noCPT: 5.8µM*; ELG1 repair inh: 13.6%; IL1B secr inh: -10.1; HT1080NT lethal: 2.4%

Results for CCN1C2=NCCCN2c2ccccc21 ?
HT1080 IDH1KD tx: 22.2%; TDP1 cell CPT: -5.3%; TDP1 cell noCPT: -18.1%; ELG1 repair inh: -3.1%; IL1B secr inh: 0.0; HT1080NT lethal: 12.8%

Results for O=C1Nc2cccc3c2N(CCC3)C2=C1CCC2 ?
HT1080 IDH1KD tx: -13.7%; TDP1 cell CPT: inconclusive; TDP1 cell noCPT: inconclusive; IL1B secr inh: 31.1; HT1080NT lethal: 0.8%

What do the screens show for `CN(C)C(=O)c1cccc(-c2cnc3cccnn23)c1`?
HT1080 IDH1KD tx: 14.0%; TDP1 cell CPT: inconclusive; TDP1 cell noCPT: inconclusive; IL1B secr inh: 10.2; HT1080NT lethal: inconclusive

How did Cc1ccccc1Nc1c(-c2cccs2)nc2cccc(C)n12 do in these assays?
TDP1 cell CPT: 14.6µM*; TDP1 cell noCPT: 13µM*

Compound activity (PubChem)
